Several values for one entry are separate records, joined by “and”; a condition that tells them apart may be missing. Equal entries are not always repeated. Inconclusive results are not listed. The source holds several records for some structures; these can differ, active in one and inactive in another. Activity calls are given as the source filed them. Unless noted, the call rests on the fitted dose curve; in most records, active means well fitted curve in the direction sought with a large enough effect; inconclusive means small, poorly fitted or top-dose-only effect, or another doubt; inactive means no such curve, though single readings can be large; an effect the other way counts as inactive or inconclusive.
How the values were obtained:
[1] = molecular target: Tyrosine-protein kinase Yes (Homo sapiens) (UniProt P07947); assay: qHTS for small molecule inhibitors of Yes1 kinase: Primary Screen (AID 686947); conditions: Yes1 kinase biochemical qHTS inhibition; series mostly up to 76.9 µM;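 further: plate controls were DMSO with enzyme for no effect and no-enzyme DMSO wells for full effect; nearly all actives have a fitted effect of over 60% in size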
Summary of the method: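 ADP-Glo luminescence reports ADP formed by 4 nM Yes1 phosphorylating poly(E4Y) (0.3 mg/mL) with 0.1 mM ATP for 60 min at room temperature, following 20 min compound preincubation; normalised between DMSO wells with and without enzyme.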

[2] = qHTS for small molecule inhibitors of Yes1 kinase: Counter Assay (AID 686950); conditions: series mostly up to 76.9 µM;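 further: no kinase present so only ADP-Glo detection of a fixed ADP amount is tested; luminescence from ADP-Glo reporting ADP in a fixed ATP and ADP mixture; 0% = DMSO wells with ATP plus ADP and -100% = ATP-only wells without ADP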
Summary of the method: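 ADP-Glo luminescence read after a 60 min room-temperature incubation of compound with an ATP/ADP mix (0.08 mM/0.02 mM) and no kinase, following a 20 min compound preincubation. Signal scaled between ATP+ADP (max) and 0.1 mM ATP-only (min) wells; Tris pH 7.5, Mg2+, DTT.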

[3] = qHTS Assay for Identifying Gametocytocidal Compounds (AID 743244); further: potency means the concentration at half of the fitted maximal effect;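 on max response: on the % scale 0 is the no-effect control and ±100 the full control effect; actives lower the fluorescent signal which means gametocytes are killed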; conditions: P. falciparum 3D7 stage III-V gametocytes, alamarBlue, 72 h; max response: stronger effect = lower value
Summary of the method: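 Compounds are pinned into medium, gametocytes (stage III–V, 3D7, 20,000 cells/well) added, and plates held 72 h at 37 °C in 5% CO2. AlamarBlue follows for 24 h before fluorescence reading.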

[4] = qHTS assay for environmental chemicals that activate the Aryl hydrocarbon Receptor (AhR) signaling pathway (AID 651777); conditions: 1A2-DRE human hepatoma cells, luciferase, 24 h; stronger effect = higher value; further: % of control where 0% means no effect; nearly all actives have a fitted effect of over 15% in size
Summary of the method: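 AhR activation is scored as a rise in luciferase from a stable DRE–CYP1A2 promoter construct in human hepatoma cells. Treatment lasts 24 hr at 37 C; detection uses One-Glo after 30 min at room temperature.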

[5] = molecular target: Peroxisome proliferator-activated receptor alpha (Homo sapiens) (UniProt Q07869); assay: qHTS assay for small molecule agonists of the peroxisome proliferator-activated receptor alpha (PPARalpha) signaling pathway (AID 651778); conditions: PathHunter PPARalpha complementation, chemiluminescence, 6 h; max response: stronger effect = higher value; further: potency means the concentration at half of the fitted maximal effect; on max response: % of control where 0% means no effect
Summary of the method: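 Chemiluminescence from complemented enzyme reported PPARalpha activation in cells after 6 hr of compound treatment at 37 C. The detection reagent was incubated for 60 min at room temperature, and compounds were scored as agonists.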

[6] = molecular target: Arylsulfatase A (Homo sapiens) (UniProt P15289); assay: qHTS screen for enhancers of Arylsulfatase A (ASA1): LOPAC Validation Assay (AID 720538); conditions: ASA enzyme activity, LOPAC qHTS enhancer assay; series mostly up to 57.5 µM; further: 0% is about no effect
Summary of the method: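 SV40-transformed skin fibroblasts from an MLD patient (ASA-I179S) were treated with compounds for 48h at 37 degree C, then lysed with 0.5mM pNCS final substrate for 14h at room temperature; NaOH stop, fluorescence read (Ex=525 nm; Em=598 nm).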

[7] = qHTS for compounds that reverse cellular toxicity of Amyloid beta (A-beta) peptide in yeast: LOPAC Validation Assay (AID 720559); conditions: yeast expressing A-beta; series mostly up to 46.1 µM;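 further: plate controls were DMSO for no effect and equimolar ferric chloride plus clioquinol rescue for full effect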
Summary of the method: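 Yeast cells expressing toxic A-beta were combined with pinned compounds in growth medium and incubated 48 hr at 30 C. Growth was read as absorbance at 600 nm and normalized to DMSO and to an equimolar FeCl3/clioquinol positive control.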

[8] = qHTS for Activators of Parkin Expression: LOPAC Validation Assay (NLuc Reporter) (AID 720572); conditions: Parkin promoter NanoLuc reporter cells, luminescence, percent of positive control, DMSO as zero; series mostly up to 46.1 µM
Summary of the method: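 Compound effects on Parkin promoter activity were measured as NanoLuc luminescence after 24 h at 37 C. The neuronal reporter line also carried FLuc, which was read first. LOPAC compounds were tested at 7 concentrations, with normalization to DMSO (0%) and positive control (100%).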

[9] = qHTS for Activators of Parkin Expression: LOPAC Validation Assay (FLuc Reporter) (AID 720573); conditions: Cell line, PRKN promoter firefly luciferase reporter, vehicle wells = 0, positive control = 100%; series mostly up to 46.1 µM
Summary of the method: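 Neuronal cell line stably carrying FLuc/NLuc coincidence reporter under Parkin promoter; cells plated 24 h, then compounds added in 7-point dose response for 24 h at 37 C. FLuc luminescence read; normalized to DMSO and positive control (100%).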

[10] = qHTS assay for small molecule agonists of the antioxidant response element (ARE) signaling pathway measured by Nrf2-dependant transcriptional activity - cell viability counter screen (AID 720653; active means well fitted curve in the direction sought with a large enough effect in the repeat runs; an effect the other way counts as inactive or inconclusive; further: on the % scale 0 is the no-effect control and ±100 the full control effect); conditions: ARE-bla HepG2 viability, CellTiter-Glo ATP luminescence, 16 h; max response: stronger effect = lower value
Summary of the method: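 Cytotoxicity counter screen: intracellular ATP quantified by CellTiter-Glo luminescence in the same ARE-bla HepG2 plates, after 16 h compound exposure and a 2 h beta-lactamase substrate step.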

[11] = molecular target: T1, Hexokinase-4 (Homo sapiens) + Glucokinase regulatory protein (Homo sapiens) (UniProt P35557+Q14397); assay: qHTS assay for inhibitors of recombinant human GCK-GKRP interaction: Diaphorase-coupled assay (AID 743205); conditions: G6PDH/diaphorase resorufin fluorescence; series mostly up to 57.5 µM
Summary of the method: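 GST-GCK (10 nM) with FLAG-GKRP (10 nM), 5 mM glucose and 0.4 mM ATP in pH 7.6 Hepes; compounds preincubated 20 min with substrate. G6PDH/diaphorase coupling converts resazurin to resorufin, read kinetically (ex 525/em 590 nm) for 30 min.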

[12] = molecular target: T1, Hexokinase-4 (Homo sapiens) + Glucokinase regulatory protein (Homo sapiens); assay: qHTS assay for inhibitors of recombinant human GCK-GKRP interaction: ADP-Glo assay (AID 743206); conditions: ADP-Glo luminescence, 60 min, 0% = vehicle-only wells with enzyme present; series mostly up to 76.9 µM;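 further: plate controls were DMSO plus enzyme for no effect and no enzyme for full effect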
Summary of the method: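 Pin-transferred compounds meet a 15 nM GST-GCK/15 nM FLAG-GKRP/2 uM S6P mix (dispense concentrations). ATP is then added to 0.4 mM final with 5 mM glucose, and the reaction runs 60 min at room temperature. ADP is quantified luminescently.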

[13] = molecular target: T1, Hexokinase-4 (Homo sapiens) + Glucokinase regulatory protein (Homo sapiens); assay: qHTS assay for inhibitors of recombinant human GCK-GKRP interaction: HTRF assay (AID 743207); conditions: recombinant GCK-GKRP HTRF binding, 60 min, with sorbitol-6-phosphate; series mostly up to 57.5 µM;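 further: 0% = DMSO with GCK present and -100% = DMSO wells lacking GCK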
Summary of the method: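 GST-GCK and FLAG-GKRP (5 nM each) were combined with 2 uM S6P in pH 7.1 Hepes/MgCl2/KCl/DTT buffer, then compound and anti-FLAG XL665/anti-GST K antibodies were added. After 60 min at room temperature, HTRF 665/615 nm emission was read.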

[14] = qHTS assay for cell viability of HEK293 cells (AID 743288); conditions: ATP luminescence (CellTiter-Glo), 18 h; max response: stronger effect = lower value; further: on the % scale 0 is the no-effect control and ±100 the full control effect; nearly all actives have a fitted effect of over 50% in size
Summary of the method: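 After 18 h compound exposure at 37 C, parental HEK293 cells (2,000/well) are lysed with CellTiter-Glo and luminescence is read following 30 min at room temperature.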

[15] = qHTS assay for cell viability of the p53RE-bla HCT-116 cell line (AID 743292); conditions: p53RE-bla HCT-116 viability, ATP luminescence, 16 h; series mostly up to 95 µM; further: on the % scale 0 is the no-effect control and ±100 the full control effect; nearly all actives have a fitted effect of over 55% in size
Summary of the method: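 Quantitative high-throughput format: compounds in DMSO were pinned onto p53RE-bla HCT-116 cells (4,000/well) and incubated 16 h at 37 C. Total intracellular ATP, read by CellTiter-Glo luminescence, reflects viable cell number.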

[16] = qHTS for Inhibitors of Ubiquitin-specific Protease USP2a Using CHOP2 as the Reporter: K633 Counterscreen (AID 652168); conditions: No-enzyme DiUb K48 IQF substrate fluorescence interference, kinetic; series mostly up to 57.5 µM; further: % of control where 0% means no effect
Summary of the method: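 Detection-system control: fluorescence of K48-linked DiUb-4IQF substrate (100 nM as added) tracked over time, Ex 525/Em 598, with pinned compounds and no enzyme, in pH 8 Tris buffer containing beta-mercaptoethanol and 0.05% Chaps.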

[17] = qHTS for Inhibitors of Ubiquitin-specific Protease USP2a Using CHOP2 as the Reporter: Cytotox Assay (AID 652170); conditions: HCT116 viability, CellTiter-Glo luminescence, 72 h; series mostly up to 46.1 µM;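 further: HCT116 human colon cancer cells at 600 per well; plate controls were DMSO-treated cells for no effect and wells without cells for full effect; nearly all actives have a fitted effect of over 70% in size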
Summary of the method: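 Cytotoxicity read as ATP luminescence (CellTiter-Glo) after 72 hr compound treatment at 37 deg C. Cells: HCT116, 600/well in DMEM plus 10% FBS. Normalization between DMSO-treated cells and cell-free wells.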

[18] = qHTS assay for small molecule agonists of the antioxidant response element (ARE) signaling pathway measured by Nrf2-dependant transcriptional activity (AID 720636; active means well fitted curve in the direction sought with a large enough effect in the repeat runs; an effect the other way counts as inactive or inconclusive;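 further: HepG2 cells with an ARE-driven luciferase reporter; % of control where 0% means no effect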); conditions: ARE-luc HepG2, Nrf2 luciferase reporter, 16 h; series mostly up to 92.4 µM
Summary of the method: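 First, ARE-luc HepG2 cells attached for 6 hr at 37 C in 1% dialyzed FBS medium. Next, compound or DMSO was added and incubated 16 hr. Finally, ONE-Glo reagent was added and luminescence measured after 30 min.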

[19] = qHTS assay for small molecule antagonists of the retinoid-related orphan receptor gamma (ROR-gamma) signaling pathway - cell viability counter screen (AID 720652; active means well fitted curve in the direction sought with a large enough effect in the repeat runs; an effect the other way counts as inactive or inconclusive;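 further: CHO reporter cells with doxycycline-induced ROR-gamma expression; compound exposure lasted 16 hr before ATP read; on the % scale 0 is the no-effect control and ±100 the full control effect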); conditions: RORgamma reporter cell line viability counter screen; series mostly up to 92.2 µM
Summary of the method: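 Steps: seed CHO cells bearing TET-inducible ROR and ROR response element-luciferase; rest 5 hr at 37 C; add compound, then doxycycline; incubate 16 hr; add CellTiter-Glo and read luminescence as ATP-based viability.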

[20] = qHTS assay to identify small molecules that stimulate interleukin-8 (IL-8) secretion (AID 651758; active means well fitted activation curve with a large enough effect in the signal ratio; the % refers to the signal ratio; further: 0% is about no effect); conditions: HTRF ratio (665/615); series mostly up to 92.2 µM
Summary of the method: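 Secreted IL-8 measured homogeneously by TR-FRET (two labelled anti-IL-8 antibodies, 1-3 h at room temperature) after a 16 h, 37 C compound treatment of THP-1 cells at 2000 cells/well.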

Chain of Peroxisome proliferator-activated receptor alpha (Homo sapiens) (Q07869 whole entry, looked up): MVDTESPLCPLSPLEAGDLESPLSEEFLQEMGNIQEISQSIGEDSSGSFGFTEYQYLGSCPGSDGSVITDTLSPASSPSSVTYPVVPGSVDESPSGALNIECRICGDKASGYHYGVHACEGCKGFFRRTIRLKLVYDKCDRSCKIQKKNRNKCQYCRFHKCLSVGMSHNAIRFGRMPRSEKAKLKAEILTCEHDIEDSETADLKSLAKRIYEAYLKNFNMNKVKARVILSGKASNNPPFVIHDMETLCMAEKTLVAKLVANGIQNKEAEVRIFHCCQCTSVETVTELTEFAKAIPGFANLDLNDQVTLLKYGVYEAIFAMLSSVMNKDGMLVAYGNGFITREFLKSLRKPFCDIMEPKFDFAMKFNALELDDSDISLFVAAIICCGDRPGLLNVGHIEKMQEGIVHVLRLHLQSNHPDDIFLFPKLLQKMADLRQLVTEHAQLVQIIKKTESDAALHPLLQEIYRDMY
T1 sequence (P35557 whole entry, looked up): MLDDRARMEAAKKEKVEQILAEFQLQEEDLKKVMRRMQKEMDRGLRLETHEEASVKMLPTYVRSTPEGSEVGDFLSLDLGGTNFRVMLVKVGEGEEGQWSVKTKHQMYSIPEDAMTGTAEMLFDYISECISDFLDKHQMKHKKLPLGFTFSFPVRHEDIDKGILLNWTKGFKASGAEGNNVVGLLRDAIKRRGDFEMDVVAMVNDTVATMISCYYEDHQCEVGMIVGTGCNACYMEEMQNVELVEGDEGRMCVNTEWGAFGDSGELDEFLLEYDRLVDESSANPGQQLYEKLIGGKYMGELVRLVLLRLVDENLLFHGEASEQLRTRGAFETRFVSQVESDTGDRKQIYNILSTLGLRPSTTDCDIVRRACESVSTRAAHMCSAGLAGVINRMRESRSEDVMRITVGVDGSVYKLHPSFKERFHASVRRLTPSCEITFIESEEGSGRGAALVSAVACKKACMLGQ
T1 sequence (Q14397 whole entry, looked up): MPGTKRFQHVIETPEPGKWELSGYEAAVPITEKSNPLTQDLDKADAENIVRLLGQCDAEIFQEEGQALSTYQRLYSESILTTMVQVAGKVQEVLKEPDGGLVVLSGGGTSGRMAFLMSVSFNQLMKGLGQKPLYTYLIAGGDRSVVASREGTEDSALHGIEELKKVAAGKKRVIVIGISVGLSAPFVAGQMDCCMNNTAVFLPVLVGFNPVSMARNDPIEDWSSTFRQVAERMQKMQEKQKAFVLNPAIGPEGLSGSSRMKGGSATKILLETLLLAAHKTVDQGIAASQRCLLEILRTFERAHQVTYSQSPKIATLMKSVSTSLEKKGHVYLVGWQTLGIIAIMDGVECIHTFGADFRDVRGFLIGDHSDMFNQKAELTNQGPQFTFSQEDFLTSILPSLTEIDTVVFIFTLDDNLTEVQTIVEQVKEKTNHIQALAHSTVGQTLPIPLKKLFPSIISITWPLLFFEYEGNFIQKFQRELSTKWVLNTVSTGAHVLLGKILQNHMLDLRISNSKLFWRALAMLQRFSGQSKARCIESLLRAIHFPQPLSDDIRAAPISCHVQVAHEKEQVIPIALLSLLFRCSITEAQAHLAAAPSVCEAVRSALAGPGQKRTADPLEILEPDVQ
Chain of Arylsulfatase A (Homo sapiens) (P15289 whole entry, looked up): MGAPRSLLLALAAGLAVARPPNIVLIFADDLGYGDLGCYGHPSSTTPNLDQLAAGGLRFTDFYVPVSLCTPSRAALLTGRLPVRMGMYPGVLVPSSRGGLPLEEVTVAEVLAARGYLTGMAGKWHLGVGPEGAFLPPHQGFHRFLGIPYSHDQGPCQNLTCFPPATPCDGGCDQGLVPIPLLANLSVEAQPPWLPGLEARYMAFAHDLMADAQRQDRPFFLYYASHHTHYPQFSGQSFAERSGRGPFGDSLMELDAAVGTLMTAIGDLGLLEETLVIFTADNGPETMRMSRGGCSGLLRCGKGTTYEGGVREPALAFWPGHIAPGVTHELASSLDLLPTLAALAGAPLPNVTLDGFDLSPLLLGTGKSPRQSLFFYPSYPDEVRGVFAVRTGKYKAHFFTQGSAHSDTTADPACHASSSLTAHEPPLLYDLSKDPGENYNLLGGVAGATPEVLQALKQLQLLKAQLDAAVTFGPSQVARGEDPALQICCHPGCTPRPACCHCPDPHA
Chain of Tyrosine-protein kinase Yes (Homo sapiens) (P07947 whole entry, looked up): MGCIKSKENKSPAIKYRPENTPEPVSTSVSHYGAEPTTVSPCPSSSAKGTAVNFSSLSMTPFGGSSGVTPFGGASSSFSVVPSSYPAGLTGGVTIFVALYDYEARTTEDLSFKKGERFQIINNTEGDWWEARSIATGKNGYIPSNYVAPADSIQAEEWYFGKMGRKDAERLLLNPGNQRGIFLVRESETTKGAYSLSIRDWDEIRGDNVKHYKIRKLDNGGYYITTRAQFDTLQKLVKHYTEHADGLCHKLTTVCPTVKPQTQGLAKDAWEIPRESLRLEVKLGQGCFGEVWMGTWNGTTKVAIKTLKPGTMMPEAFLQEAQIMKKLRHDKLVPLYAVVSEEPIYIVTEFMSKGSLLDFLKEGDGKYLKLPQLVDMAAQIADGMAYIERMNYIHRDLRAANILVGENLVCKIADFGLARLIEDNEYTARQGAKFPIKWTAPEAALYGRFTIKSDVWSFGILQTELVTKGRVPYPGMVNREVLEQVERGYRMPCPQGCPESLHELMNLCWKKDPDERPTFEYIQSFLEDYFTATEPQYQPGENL

CC(C)C[C@H](NC(=O)[C@H](CCc1ccccc1)NC(=O)CN1CCOCC1)C(=O)N[C@@H](Cc1ccccc1)C(=O)N[C@@H](CC(C)C)C(=O)[C@@]1(C)CO1
inactive: outcome [1] | outcome [2]
active: Potency [3] 0.0118 µM

N[C@@H](Cc1ccc(O)c(O)c1)C(=O)O
inactive: activation [4] 2.04% | max response [5] -1.63% | outcome [6] | outcome [7] | outcome [8] | outcome [9] | max response [10] 13.2% | outcome [11] | outcome [12] | outcome [13] | max response [3] 20.2% | max response [14] 4.23% | Potency [15]

Cc1cc(NS(=O)(=O)c2ccc(N)cc2)no1
inactive: activation [4] -0.784% | max response [5] -1.17% | outcome [16] | outcome [17] | outcome [18] | Potency [19] | max response [10] 3.89% | max response [14] -9.46% | Potency [15]

NNC(=O)c1ccncc1
inactive: outcome [20] | activation [4] 4.86% | max response [5] -1.45% | outcome [18] | Potency [19] | max response [10] -4.52% | max response [3] -1.22% | max response [14] -4% | Potency [15]

N=C(N)c1ccc(OCCCCCOc2ccc(C(=N)N)cc2)cc1
inactive: max response [5] -3.05% and -5.88% | outcome [18] | Potency [19] | max response [10] -9.35% and -16.5% | max response [14] -23.8% and -12.7% | Potency [15]
active: Potency [3] 6.31 µM

S=P(N1CC1)(N1CC1)N1CC1
inactive: activation [4] 0.0951% | max response [5] -1.18% | outcome [18] | max response [10] -3.97% | max response [3] 9.1% and 8.65% | max response [14] -14.8% | Potency [15]

NC(N)=NC(N)=NCCc1ccccc1
inactive: activation [4] 1.08% and -0.702% | max response [5] -1.6% | outcome [18] | Potency [19] | max response [10] -24.7% and -24.4% | max response [14] -5.89% and -15.7% | Potency [15]
active: Potency [5] 35.5 µM

NC1(c2ccc(-c3nc4ccn5c(=O)[nH]nc5c4cc3-c3ccccc3)cc2)CCC1
inactive: outcome [2]
active: Potency [3] 11.8 µM

CCCCS(=N)(=O)CCC(N)C(=O)O (stereo not given)
inactive: outcome [6] | outcome [7] | outcome [8] | outcome [9] | outcome [11] | outcome [12] | outcome [13]

— PubChem BioAssay (NCATS)
